The list is not random: actives were taken first. Their share in the collection is about 3.7%.
GLP1R ag = agonists of human GLP-1 receptor. P43220. HEK293 GLP-1R CRE-luciferase, luminescence, 4-6 h; cells express a hypersensitive GLP-1R form. Potency, µM (series often up to 45.6 µM), for the others: at the top dose activation, hits mostly activators. 0.007% of 380,000 active; further: % of control where 0% means no effect
Target sequence (P43220 whole entry, looked up): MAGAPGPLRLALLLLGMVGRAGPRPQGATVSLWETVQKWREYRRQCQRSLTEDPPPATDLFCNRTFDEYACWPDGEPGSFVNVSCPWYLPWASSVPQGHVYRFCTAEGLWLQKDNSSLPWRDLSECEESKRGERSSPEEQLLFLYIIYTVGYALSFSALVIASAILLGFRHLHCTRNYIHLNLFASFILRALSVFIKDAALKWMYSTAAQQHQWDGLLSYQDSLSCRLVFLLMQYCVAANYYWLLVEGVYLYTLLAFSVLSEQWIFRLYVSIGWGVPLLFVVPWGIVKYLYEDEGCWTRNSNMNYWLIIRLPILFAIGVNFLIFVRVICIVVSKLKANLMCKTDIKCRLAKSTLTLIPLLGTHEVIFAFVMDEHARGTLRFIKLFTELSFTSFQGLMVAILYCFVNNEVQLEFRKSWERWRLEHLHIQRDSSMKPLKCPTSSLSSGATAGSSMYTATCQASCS
TGFb inhibitor = inhibitors of TGF-b signaling | HepG2 CAGA-GFP TGF-b/SMAD3 reporter, GFP fluorescence, 18 h; TGF-beta stimulated, 500 pg/mL final | Potency, µM (doses to about 46.1 µM), inactives show top-dose activity, negative = inhibition, usual class: inhibitors | 1.2% of 410,000 active; further: on the % scale 0 is the no-effect control and ±100 the full control effect; nearly all actives have a fitted effect of over 65% in size
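HEPG2 CAGA-GFP reporter cells (1000/well, DMEM with 1% FBS) received compounds, then recombinant TGF-beta at 500 pg/mL final for 18 hours at 37 degrees C. Per-cell GFP summed per well was normalised to unstimulated and stimulated DMSO controls before curve fitting.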
ATXN2 expr inh = reduces ATXN2 reporter expression in HEK-293 cells; HEK-293 ATXN2-luciferase reporter, luminescence, 24 h; Potency, µM (highest dose often 57 µM), for inactives: top-dose activity change, negative = inhibition, actives largely listed as inhibitors; 0.72% of 360,000 active; further: on the % scale 0 is the no-effect control and ±100 the full control effect; nearly all actives have a fitted effect of over 55% in size
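ATXN2-luciferase reporter cells (luciferase flanked by upstream and downstream ATXN2 gene portions) were treated 24 h at 37 °C with compounds at up to 57 uM. SteadyGlo luminescence gave expression; GF-AFC fluorescence gave viability.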
GLP1R inv ag = acts as inverse agonist at human GLP-1 receptor; Potency, µM (series often up to 38.3 µM), for the others: at the top dose activity change, negative = inhibition, most hits filed as inhibitors; 1.6% of 410,000 active; HEK293 GLP-1R CRE-luciferase, luminescence, 24 h; GLP-1R form is constitutively active; further: on the % scale 0 is the no-effect control and ±100 the full control effect; nearly all actives have a fitted effect of over 55% in size
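GLP-1R inverse agonism mode: basal reporter luminescence in engineered HEK293 cells measured after one day of compound exposure at 37 deg C, with a 12 min room-temperature detection step.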
HepG2 viability = kills HepG2 cells in TGF-b inhibitor counter-screen; HepG2 CAGA-GFP viability, ATP luminescence, 18 h; Potency, µM (highest dose often 46.1 µM), for the others: at the highest dose activity change, negative = cytotoxicity, actives largely listed as cytotoxic; 0.76% of 410,000 active
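HepG2 CAGA-GFP cells (1000/well, DMEM with 1% FBS) received compound, then TGF-beta at 500 pg/mL final, and were incubated 18 hours at 37 degrees C. Viability was read by CellTiter-Glo luminescence. Media-only wells were set as complete cell-killing and DMSO as no toxicity.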
S2 tox = cell viability loss in ATXN counter-screen. S2 cells (HEK-293 line with an ATXN2-luciferase reporter) viability, CellTiter-Fluor protease fluorescence, 24 h. Potency, µM (top dose mostly 56.7 µM), most hits filed as cytotoxic. 0.49% of 400,000 active; further: nearly all actives have a fitted effect of over 40% in size
Active calls of the source: *; i = inactive; u = inconclusive; x = no result shown; ! = repeats disagree; [ ] = another dose, or the depositor's remark. The call rests on the fitted dose curve; in most records, active means well fitted curve in the direction sought with a large enough effect; inconclusive means small, poorly fitted or top-dose-only effect, or another doubt; inactive means no such curve, though single readings can be large; an effect the other way counts as inactive or inconclusive. Potency means the concentration at half of the fitted maximal effect.

SMILES	GLP1R ag	TGFb inhibitor	ATXN2 expr inh	GLP1R inv ag	HepG2 viability	S2 tox
CCc1ccccc1NC(=O)Cn1nnc(C(=O)NCc2ccco2)c1N	-1.4%	-7.0%	-6.3%	u	-6.7%	u
O=[N+]([O-])/C=C/c1cn(Cc2ccc(F)cc2)c2ccccc12	-20.6%	7.94µM*	u	-5.1%	-58.9%	u
Nc1ccc(C(=O)O)cc1	-4.7%	-4.1%	0.8%	9.7%	-16.4%	i
CN1CCN(CCCNC(=O)c2ccc(/C=C3\Sc4ccccc4N(Cc4ccc(F)cc4)C3=O)cc2)CC1	-4.6%	u	x	10µM*	-131.8%	u
O=C(O)CSCC(=O)Nc1ccc(C2CCCCC2)cc1	-6.7%	-4.1%	2.24µM*	u	-83.9%	i
CSc1ccc(-c2nc3cnccn3c2Nc2ccc3c(c2)OCO3)cc1	-1.7%	5.01µM*	4.7%	u	-35.5%	i
Cc1ccccc1NC(=O)CSc1n[nH]c(-c2ccccn2)n1	-1.4%	-17.0%	22.4µM*	u	-33.4%	u
Cc1ccc2cc(C)c(SCC(=O)Nc3ccc(S(=O)(=O)N4CCCC4)cc3)nc2c1	12.0%	0.5%	-0.2%	-29.1%	-2.9%	i
Cc1cc(C(=O)NCc2ccc3c(c2)OCO3)ccc1[N+](=O)[O-]	0.0%	-3.6%	x	2.0%	0.2%	i
COc1ccccc1NC(=O)CSc1nnnn1-c1ccc2c(c1)OCO2	0.9%	-11.9%	-25.5%	-18.9%	11.2µM*	i
CC1=C(C(=O)N(C)C)CC(CC(=O)NCC2CCCCC2)C(=O)N1Cc1ccc(C(C)(C)C)cc1 (stereo not given)	-1.6%	-29.5%	u	u	-31.4%	u
CCOc1ccccc1NC(=O)CSc1nc2ccccc2nc1N1CCOCC1	4.8%	u	-6.4%	10µM*	-23.8%	u
CCC(CC)NC(=O)c1ccccc1Oc1ccccc1	2.5%	0.0%	-1.0%	u	10.7%	i
CN1CCCC2(CCCN(Cc3nc(Cc4cccc(C(F)(F)F)c4)no3)C2)C1 (stereo not given)	-3.7%	-16.1%	-17.0%	u	-15.7%	i
CCCCCCCCCCCCCCCCOC(=O)N1CCN(/[N+]([O-])=N/Oc2ccc([N+](=O)[O-])cc2[N+](C)=O)CC1	x	-2.6%	x	x	1.6%	x
C[N+]1(C)CCC[C@H]1C(=O)[O-]	x	x	x	x	x	i
O=C(c1ccccc1-n1cccn1)N1CCOc2c(cc(-c3ncc(C(F)(F)F)cc3Cl)cc2OCC2CCCO2)C1 (stereo not given)	x	x	x	x	x	i
c1ccc2nccnc2c1	x	2.82µM*	x	x	3.98µM*	x
O=C(N/N=C/c1cccc2ccccc12)c1n[nH]c2c1CCCC2	11.7%	-18.4%	0.2%	1.12µM*	-1.4%	u
Cc1cc(C)c(C)c(S(=O)(=O)NCC(=O)NCC2CCCCC2)c1C	13.1%	-9.3%	-7.2%	6.31µM*	-11.1%	i
NS(=O)(=O)c1ccc(N/N=C/c2cn(-c3ccccc3)nc2-c2ccccc2)c([N+](=O)[O-])c1	5.6%	5.62µM*	x	-9.1%	6.31µM*	11.2µM*
O=C(CN1c2ccccc2Sc2ccccc21)N/N=C/c1ccc(Cl)cc1	2.5%	0.0%	7.8%	3.16µM*	16.4%	u
Cc1cccc(N2CCN(C(=O)c3ccc(CS(=O)c4cccc(Cl)c4)o3)CC2)c1C (stereo not given)	x	u	x	1µM*	-29.9%	x
O=S(=O)(Nc1ccccc1-c1ccccc1)c1ccccc1	11.8%	11.2%	2.4%	6.31µM*	-2.6%	i
Cc1oc2ccc(O)c(CN3CCN(C)CC3)c2c1C(=O)Nc1cccc(C(F)(F)F)c1	x	-12.6%	-26.0%	-14.1%	-34.8%	i
SMILES	GLP1R ag	TGFb inhibitor	ATXN2 expr inh	GLP1R inv ag	HepG2 viability	S2 tox
COc1ccc2cc3[n+](cc2c1O)CCc1cc2c(cc1-3)OCO2	-5.4%	x	-2.2%	10.0%	x	u
O=C(Nc1nc(-c2ccc(S(=O)(=O)N3CCOCC3)cc2)cs1)c1ccccc1	-7.7%	-19.4%	u	-22.7%	-29.7%	u
O=C(CC1N=C2c3ccccc3N=C(SCc3ccc(Cl)cc3)N2C1=O)NCCc1ccccc1 (stereo not given)	x	1.3%	36.3%	7.5%	-2.2%	i
COc1ccc(Oc2c(-c3ccc(O)cc3O)n[nH]c2C)cc1	4.8%	3.8%	-1.0%	u	-7.9%	i
COc1ccc(NC(=O)Cn2c3ncccc3c(=O)n2-c2ccc(C)c(C)c2)c(OC)c1	x	4.0%	x	3.5%	-0.4%	x
Oc1ccccc1C1C=C(c2ccc3c(c2)OCO3)NC(c2ccc(F)c(Br)c2)N1 (stereo not given)	x	u	x	x	-59.2%	x
CN(C)CCCNc1ncnc2scc(-c3ccccc3)c12	-4.3%	u	-5.4%	11.2µM*	2.4%	i
CCOC(=O)c1ccc(NC(=O)Cc2coc3cc4c(cc23)CCC4)cc1	-2.3%	u	-9.1%	3.1%	-7.0%	i
Cc1ccc(S(=O)(=O)N(C)c2cc(S(=O)(=O)N3CCC(C)CC3)c(C)cc2C)cc1	-5.6%	-26.7%	-13.7%	12.6µM*	-2.4%	i
CC(=O)Nc1sc2c(c1CN1CCN(c3ccc(F)cc3)CC1)CCCC2	-3.2%	1.6%	-2.9%	7.08µM*	-31.1%	i
CCN1CCN(C2=C(NS(=O)(=O)c3ccc(Br)cc3)C(=O)c3ccccc3C2=O)CC1	-3.4%	12.6µM*	x	-7.1%	17.8µM*	u
CCN(CC)C(=O)Cn1c(=O)n(CCCCCC(=O)Nc2ccccc2)c(=O)c2sccc21	-7.2%	u	7.0%	3.4%	3.16µM*!	i
O=C(COc1ccccc1)Nc1ccc(N2CCCCC2)cc1	10.5%	-16.1%	-5.9%	10.5%	-8.7%	i
C=CCSc1nc2ccccc2c(=O)n1C1CCOC(C)(C)C1 (stereo not given)	11.6%	-0.1%	-13.1%	10µM*	7.8%	i
Nc1ccc(O)cc1	-5.0%	4.47µM*	-6.6%	x	14.1µM*	u
C#CCOCCOCCOCCNc1nc(N2CCN(C(=O)CCCCCCCCCCNC(=O)[C@H](CO)n3cc(CCCSC)nn3)CC2)nc(N2CCN(C(=O)CCCCCCCCCCNC(=O)[C@H](CCCN=C(N)N)n3cc(C[C@@H](C)CC)nn3)CC2)n1	8.5%	u	11.2µM*	u	10µM*	11.2µM*
COc1ccc(NC(=O)C(Cl)=C(Cl)Cl)cn1	13.1%	0.5%	-17.3%	43.7%	4.0%	i
COc1cc(/C=C/c2cccc[n+]2C)ccc1OCC(=O)Nc1ccccc1C	7.2%	0.9%	-1.4%	-2.4%	-3.0%	i
